# Source: PubChem BioAssay (National Center for Advancing Translational Sciences (NCATS))
# AmpC no deterg – qHTS Inhibitors of AmpC Beta-Lactamase (assay without detergent). P00811. AmpC nitrocefin hydrolysis, absorbance 480 nm, 0.0001% Triton. Potency, µM (doses to about 57.1 µM), inactives show top-dose activity change, negative = inhibition, actives largely listed as inhibitors. 330,000 tested, 0.52% active;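 note: plate controls were no compound for no effect and no enzyme for full effect; nearly all actives have a fitted effect of over 20% in size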
# Target sequence (P00811 whole entry, looked up): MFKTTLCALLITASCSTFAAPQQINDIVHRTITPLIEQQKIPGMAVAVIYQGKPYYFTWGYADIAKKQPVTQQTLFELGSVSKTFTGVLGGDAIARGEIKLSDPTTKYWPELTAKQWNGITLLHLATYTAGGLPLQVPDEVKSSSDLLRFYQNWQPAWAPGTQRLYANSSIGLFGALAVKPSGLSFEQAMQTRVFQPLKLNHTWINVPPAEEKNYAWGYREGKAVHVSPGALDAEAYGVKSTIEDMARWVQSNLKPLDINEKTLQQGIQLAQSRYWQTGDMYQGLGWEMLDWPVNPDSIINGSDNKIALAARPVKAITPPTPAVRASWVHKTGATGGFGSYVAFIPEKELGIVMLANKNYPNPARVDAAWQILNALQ
#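 AmpC (5.3 nM in the dispensed reagent) in 20 mM phosphate pH 7.0 with 0.01% (detergent screen) or 0.0001% Triton X-100 was preincubated with compounds for 15 min at room temperature. Nitrocefin was then added from an 800 uM solution, and hydrolysis was followed at 480 nm.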
# LASV entry inh – qHTS for Inhibitors of binding or entry into cells for Lassa Virus; 300,000 tested, 1.2% active; Potency, µM (doses to about 37.9 µM), for inactives: top-dose activity change, negative = inhibition, usual class: inhibitors; Lassa virus pseudotype entry inhibition, cell reporter; calls by dose curve; tested in HEK293 cells; note: nearly all actives have a fitted effect of over 50% in size
# Marburg entry inh – qHTS for inhibitors of binding or entry into cells for Marburg Virus | Marburg virus pseudotyped entry inhibition, cell reporter | Potency, µM (titrated, usually from 37.8 µM), without a hit: at the top dose activity change, negative = inhibition, most hits filed as inhibitors | 300,000 tested, 1.8% active | AID 540276, 2011; calls by dose curve; tested in HEK293 cells
# AmpC inh detg – qHTS Inhibitors of AmpC Beta-Lactamase (assay with detergent); P00811; AmpC hydrolysis of nitrocefin, absorbance 480 nm, 0.01% Triton; Potency, µM (doses to about 114 µM), for the others: top-dose activity change, negative = inhibition, most hits filed as inhibitors; 370,000 tested, 0.041% active;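 note: 0% = no-compound wells and -100% = no-enzyme wells; nearly all actives have a fitted effect of over 25% in size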
#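 20 mM phosphate pH 7.0 + 0.01% (detergent screen) or 0.0001% Triton X-100; 5.3 nM AmpC reagent; cpd preinc 15 min RT; nitrocefin (800 uM stock) to start; A480 q20 s × 4 min; Activity was normalised to no-enzyme and no-compound control wells.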
# AMA1-RON2 inh – qHTS for Inhibitors of AMA1-RON; Towards Development of Antimalarial Drug Lead: Primary Screen. Plasmodium falciparum AMA1 (3D7) - RON2 peptide interaction. AlphaScreen AMA1-biotinylated RON2 peptide binding. Potency, µM (highest dose often 58.2 µM), for the others: at the highest dose activity change, negative = inhibition, hits mostly inhibitors. 360,000 tested, 0.2% active. AID 720542, 2013;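 note: 0% = vehicle wells and -100% = peptide control; nearly all actives have a fitted effect of over 45% in size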
#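 AMA1 (3D7) with his tag at 25 nM final met compounds first, then biotinylated RON2 peptide at 25 nM; detection used donor plus acceptor beads, 10 µg/mL apiece, read by AlphaScreen after 30 min at room temperature.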
# * marks the source's active call; other numbers are inactive results; ? = inconclusive; · = not tested or not shown; ! = a repeat was not active; [ ] = another dose, or the depositor's remark. A selection: hits, their analogues and other compounds. The true share with any hit is near 2.3%. Unless noted, calls come from the whole dose curve; as a rule, active = well fitted curve in the direction sought with a large enough effect; inconclusive = small, poorly fitted or top-dose-only effect, or another doubt; inactive = no such curve, though single readings can be large; an effect the other way counts as inactive or inconclusive. Unless noted, % is set by controls: 0 for no effect and ±100 for the full control effect; potency is the fitted concentration of half-maximal effect.
SMILES,AmpC no deterg,LASV entry inh,Marburg entry inh,AmpC inh detg,AMA1-RON2 inh
O=S(=O)(/C=C/C=C/S(=O)(=O)c1ccccc1)c1ccccc1,·,1µM*,?,·,-3%
O=C(N=Nc1c(O)[nH]c2ccc([N+](=O)[O-])cc12)c1ccccc1[N+](=O)[O-],-32%,·,·,6%,-11%
CCCCC(c1nnnn1CS(=O)(=O)c1ccc(C)cc1)N1CCN(c2ccccc2)CC1 (configuration not stated),-23%,?,14µM*,0%,-9%
COc1ccc(N(CC(=O)NCc2ccccc2OC)S(=O)(=O)c2ccccc2)cc1,0%,5%[46.1 µM],10µM*,-9%,6%
N#CC1=C(N)NC(SCc2ccc(Cl)cc2)=C(C#N)C12CCCCC2,-40%,?,11µM*,-4%,-17%
Cc1nc2nc(NCc3ccc(Br)cc3)[nH]n2c(=O)c1Cc1ccccc1,·,0%[46.1 µM],7%[46.1 µM],14%,·
COc1cccc(C(=O)/C=C/c2ccc(OCC#N)c(OC)c2)c1,-26%,?,15µM*,-3%,-5%
C=CCc1cc(Cl)ccc1OCCOCCNC(C)CC (configuration not stated),24%,?,11µM*,4%,3%
COc1ccc(N2CCN(C(=O)c3cc(-c4cccs4)nc4ccccc34)CC2)cc1,25%,·,11µM*,-8%,13µM*
Fc1cccc(Nc2ncnc3[nH]ncc23)c1,-16%,·,·,1%,19%
COc1ccc(/C(O)=C2\C(=O)C(=O)N(c3cc(C)on3)[C@H]2c2ccccc2OC)cc1C,·,·,-3%,·,·
COc1ccc(NS(=O)(=O)c2cc([N+](=O)[O-])ccc2N/N=C/c2c(C)[nH]c3ccccc23)cc1,·,-4%,19%,·,-10%
CC(=O)OC[C@H]1O[C@@H](ON=C[C@@H](C)[C@H](OCc2ccccc2)C(C)C)[C@@H](OC(C)=O)[C@@H](OC(C)=O)[C@@H]1OC(C)=O,·,23%[14.3 µM],?,·,·
CCN(Cc1ccccc1)S(=O)(=O)c1ccc(C(=O)N(CCCN(C)C)c2nc3c(C)c(C)ccc3s2)cc1,186%,2.8µM*,6.3µM*,0%,?
O=S(=O)(c1ccc(NC(=S)N/N=C/c2ccc(O)c(O)c2)cc1)N1CCOCC1,16µM*,?,-5%[46.1 µM],-4%,33%
NS(=O)(=O)c1cccc(NC(=O)COC(=O)c2ccccc2C(=O)c2ccccc2)c1,-47%,·,·,-1%,16%
CCc1ccccc1N(c1nc(-c2ccc(OC)c(OC)c2)no1)c1nc(-c2ccc(OC)c(OC)c2)no1,·,21%[46.1 µM],-2%[46.1 µM],-3%,·
Cc1cc(C)c(S(=O)(=O)NCCn2ccc3ccccc32)c(C)c1,40µM*,·,·,?,-7%
Cc1c(C(=O)N2CCOCC2)sc2ncnc(N3CCc4ccccc4C3)c12,71%,-27%,-5%,0%,3%
CN1C[C@H](CNC(=O)OCc2ccccc2)C[C@@H]2c3cccc4c3c(cn4C)C[C@H]21,225%,23µM*,5.6µM*,7%,?
CC(C)(C)c1ccc(NC(=O)CSc2nnc3scc(-c4ccccc4)n23)cc1,·,?,-2%[46.1 µM],15%,·
O=c1cc(N2CCOCC2)oc2c(-c3ccccc3)cccc12,·,-18%,0.32µM*!,·,·
CCOc1ccc(NC(=O)Cn2cc(C(=O)c3ccc(CC)cc3)c(=O)c3cc(C)ccc32)cc1,·,13%[46.1 µM],4%[46.1 µM],9%,·
CCCS(=O)(=O)NCCc1csc2nc(-c3ccc(OC)cc3)nn12,·,2%[46.1 µM],·,4%,·
COc1ccc(C(=O)O/N=C(\N)Cc2cccs2)cc1OC,-36%,1.8µM*,?,7%,5%
SMILES,AmpC no deterg,LASV entry inh,Marburg entry inh,AmpC inh detg,AMA1-RON2 inh
COCCCN(C(=S)NC(=O)c1ccc(Br)cc1)c1c(N)n(Cc2ccccc2)c(=O)[nH]c1=O,5.6µM*,8%,?,-2%,84%
Cc1cc(C(=O)COC(=O)CC2Sc3ccccc3NC2=O)c(C)n1-c1cccc(C(F)(F)F)c1 (configuration not stated),-38%,0%,1%,2%,-9%
O=C(/C=C/c1ccc(Cl)cc1)NC(=S)Nc1ccc(NC(=O)c2ccco2)cc1,-27%,1.6µM*,?,-7%,8%[2.32 µM]
COc1ccc([C@]23Cc4cc(C#N)ccc4[C@H](O2)c2c(cc(-c4ccccc4)oc2=O)O3)cc1,·,·,7%[14.2 µM],·,·
Nc1c(C(=O)Nc2nc3ccccc3s2)sc2nc(-c3cccs3)ccc12,-51%,6.5µM*,5.8µM*,?,37%
COc1ccc(N2CC(NC(=O)C(=O)c3c[nH]c4ccccc34)CC2=O)cc1 (configuration not stated),·,-1%[46.1 µM],·,3%,·
CC1Cc2ccccc2N1Cc1cc(=O)c(OCC(=O)Nc2ccccc2)co1 (configuration not stated),35µM*,-25%,-3%,-13%,-1%
COCC(=O)O[C@]1(CCN(C)CCCc2nc3ccccc3[nH]2)CCc2cc(F)ccc2[C@@H]1C(C)C,216%,5.2µM*,7.3µM*,4%,-16%
O=C(c1ccco1)N1CCN(Cc2cc(=O)c(OCc3cccc(F)c3)co2)CC1,-10%,12%,?,-8%,12%
O=C(O)C/C(=C\c1cccc(NC(=O)c2ccccc2Cl)c1)c1nc2ccccc2s1,16µM*,·,·,-3%,0%
CCCC[C@]12Cc3cc(C#N)ccc3C(O1)c1c(c3cc(F)ccc3oc1=O)O2,-38%[11.4 µM],·,·,?,·
CCOC(=O)C1(CCCc2ccccc2)CCN(C(=O)c2ocnc2C)CC1,159%,2.8µM*,-3%[46.1 µM],1%,7%
O=C(Cn1c(=O)oc2cc(S(=O)(=O)N3CCCC3)ccc21)N1CCN(c2ccccc2F)CC1,-3%,·,·,-2%,0%
CCCCC(=O)NCCNc1nc2c(c(=O)n(C)c(=O)n2C)n1Cc1ccccc1,7%,-3%,?,2%,-13%
O=C(Nc1ccccn1)c1ccc2nc(-c3ccccc3)c(-c3ccccc3)nc2c1,-12%,·,·,-6%,·
CC1=Nc2ccccc2/C1=C/c1sc(=N)n(-c2nccs2)c1O,-22%,10µM*,10µM*,-12%,93%
COc1cccc2c1cc1c(=O)n(CC(=O)N3CCN(c4cccc(C)c4)C(C)C3)nc(C)n12 (configuration not stated),·,·,8%[46.1 µM],22%,·
O=C(NC1CC1)c1sc2ccccc2c1Cl,-13%,10%[46.1 µM],?,0%,-13%
CCn1cc(C(=O)NCc2ccccc2)c(=O)c2cc(S(=O)(=O)N3CCCCCC3)ccc21,·,?,20%[46.1 µM],1%,·
CC[N+](CC)(CC)CC(=O)Nc1ccc(SC(F)F)cc1,-10%,0%,9%,-1%,1%
CCC(C)NS(=O)(=O)c1ccc(NC(=O)C(Sc2ccccc2)c2ccccc2)cc1 (configuration not stated),-24%,13µM*,?,-10%,13%
O=C(Nc1ncc([N+](=O)[O-])s1)c1ccc2c(c1)OCO2,-17%,?,1.6µM*,4%,-1%
COC(=O)C1=C(C)OC(N)=C(C#N)C1c1ccccc1 (configuration not stated),-18%,12%,-1%,-4%,1%
Cc1ccc(/C=N/NC(=O)C[n+]2ccccc2)s1,-13%,3%[46.1 µM],9%[46.1 µM],6%,10%
Cc1ccc(NC(=O)C2(c3ccccc3)CC2(Cl)Cl)cc1C (configuration not stated),-28%,-5%,-17%,5%,-2%
